Pf Dd2 inh – blocks in vitro growth of P. falciparum Dd2; P. falciparum Dd2 growth, SYBR Green, 72 h; Potency, µM (titrated, usually from 28.9 µM), usual class: inhibitors; 120,000 tested, 4.3% active; AID 1347417; active means well fitted inhibition curve with a large enough effect; further: nearly all actives have a fitted effect of over 65% in size
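Readout: SYBR Green fluorescence, 485 nm excitation, 535 nm emission, after ~16 h lysis at 37C. Before that, Dd2-infected red cells (2.5% hematocrit) grew 72 h with compound, 29 uM top final concentration.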
Numbers stand for hits; – = inactive; [ ] = another dose, or the depositor's remark. This is one part of a sample in which hits are shown more often than they occur.

SMILES | Pf Dd2 inh
O=C(O)C1CCc2sc(C(=O)N3CCCC3)cc2C1 (configuration not stated) | –
CC[C@H]1CN(C(C)=O)CC[C@H]1CC(=O)NCc1ccc2c(c1)OCO2 | –
O=C(c1ccc2c(c1)N(Cc1cccc(F)c1)C(=O)c1ccccc1S2)N1CCCC1 | –
O=C(NCCc1ccccc1)c1cnc2n1CCN(CCc1ccccc1)CC2 | –
CCNC(=O)N1CCC2(CC1)N(C)C(=O)CS2=O (configuration not stated) | –
CC1(C(=O)NC2CCOCC2)CN(Cc2ccccc2)Cc2ccc(Nc3ccccc3)nc21 (configuration not stated) | –
O=C(Nc1ccc(F)cc1)Nc1csc2c1CCCC2 | 10µM
CN(C)C(=O)N1CCN([S+](=O)([O-])c2ccc(Cl)nc2)C(=O)C1 | –
O=C(Cn1cccc1-c1nc(-c2ccc(F)cc2)no1)N1CCN(c2ccccc2F)CC1 | –
O=C(CCc1ccccc1)N1CCC2(CC1)N=C(c1cccc(Br)c1)NO2 | –
CCOCCCNc1nc2cc(OC)c(OC)cc2c2nc(-c3ccccc3)nn12 | 0.282µM
Cc1cc(C)n(C)c(=O)c1C(=O)N1CCC2(CC1)Nc1ccccc1NC2=O | –
Cc1noc(C)c1-c1cc2cc(C(C)C)oc2c(NC(C)C)n1 | –
CC(O)CCNS(=O)(=O)c1ccc2c(c1)CN(C(=O)CCn1cccn1)CC2 (configuration not stated) | –
Cn1cnc(S(=O)(=O)N2CCC3(CC2)CC(CC(=O)NC2CC2)CCO3)c1 (configuration not stated) | –
Cc1cc(NC(=O)c2ccc3c(c2)N(Cc2cccc(Cl)c2)C(=O)c2ccccc2S3=O)ccc1Br (configuration not stated) | 10µM
CC(C)CNC(=O)C1CCc2ncc(-c3ccsc3)n2C1 (configuration not stated) | –
O=C(c1ccc(F)cc1)N1CCN(C(=O)c2nnn3c2COC(c2ccc(Cl)cc2)C3)CC1 (configuration not stated) | –
O=C(NCc1ccc2nonc2c1)C1NCCc2[nH]cnc21 (configuration not stated) | –
COc1ccc(-c2cc3ccc(O)c(CN4CCCCC4C)c3oc2=O)cc1OC (configuration not stated) | 7.08µM
COC(=O)c1ccc(C2Nc3c(C)cccc3-c3cc(C)nn32)cc1 (configuration not stated) | 0.45µM
C=CCNC(=O)C(NC(=O)c1ccc(OC)cc1)C1CCN(C(=O)c2ccccc2C)CC1 (configuration not stated) | –
CN(C)c1ccc(NC(=O)CN2C(=O)c3ccccc3Sc3ccc(C(=O)N4CCCC4)cc32)cc1 | 10µM
CCOc1ccccc1NC(=O)c1c(NC(=O)Cc2ccccc2)sc2c1CCCC2 | –
O=C(NC1CCN(c2cc(-c3cccs3)[nH]n2)CC1)c1cc(F)ccc1Cl | –
SMILES | Pf Dd2 inh
COc1ccc2c(c1)CN(C(C)C)CC[C@H]1COC(=O)N21 | –
O=C1c2c(-c3nc(-c4ccsc4)no3)nnn2CCN1Cc1ccc(Cl)cc1 | –
CC(=O)N1CC2(CCCN2Cc2ccccn2)Cc2ccccc21 (configuration not stated) | –
CC(C)(C)c1cnc([C@@H]2COCCN2Cc2ccc(Cl)cc2)[nH]1 | 3.98µM
FC(F)(F)CN1C2CCC1CN(c1cc(Cl)ncn1)C2 | –
CC(C)Oc1ccc(CNC(=O)CCCN2C(=O)CCn3nc(-c4cccn4C)cc32)cc1 | –
Cc1noc(C)c1[S+](=O)([O-])N1CC2(C1)C(=O)Nc1ccccc12 | –
Cc1cccc(C)c1Nc1sc(C(=O)c2ccccc2)c(N)c1S(=O)(=O)c1ccccc1 | –
CCc1nc2c(c(-c3ccc(Cl)cc3)n1)CN(C(=O)C1CC1)CC2 | –
CN(C)C[C@H]1C[C@@H](CO)CN(C(=O)c2cc(-c3ccccc3F)n[nH]2)C1 | –
CC(c1nn[nH]n1)n1ccnc1-c1cn(C2CCNCC2)nn1 (configuration not stated) | –
COc1ccc(C(=O)N[C@@H]2CCC[C@@H]2C(=O)N2CCN(Cc3ccc(F)cc3)CC2)cc1 | –
CCOc1ccc(CN2C(=O)C3(CCOCC3)CC2c2nnnn2CCOC)cc1OC (configuration not stated) | –
CC1=C[C@@H](CNC(=O)COc2ccccc2)[C@H](C(C)C)C[C@H]1CC(=O)Nc1ccccn1 | –
COC(=O)C(C)Sc1ncnc2c1c(-c1ccccc1)cn2-c1ccc(F)cc1 (configuration not stated) | 5.6µM
NCCC(=O)N1CCC2(CC1)CN([S+](=O)([O-])c1ccccc1)CCO2 | –
COc1ccc(C(=O)N2CCCC(n3cc(-c4nc(C(C)C)no4)nn3)C2)cc1F (configuration not stated) | –
CCCN(CC1CCOC1)S(=O)(=O)c1ccccc1CC (configuration not stated) | –[5.79 µM]
CCOc1ccc(C2C=C(c3cccc(OC)c3)Nc3nnnn32)cc1 (configuration not stated) | –
COCCN1CCC(N2CCN(S(=O)(=O)c3ccc(Cl)s3)CC2)C1=O (configuration not stated) | –
